# PubChem BioAssay (NCI)
# Compounds without any hit were thinned out: in the full panel of roughly 83,000, 20% have a hit.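 Each cell line was grown in a 96-well plate and treated with one concentration of compound for 48 hours. Values below 10 were considered active.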 A number with no mark means an inactive call. Activity calls are given as the source filed them.
# Test system: HL-60(TB) leukemia
# Assay: NCI-60 one-dose screen, 48 h (100 = growth as untreated, 0 = no growth, -100 = all killed)
# Conditions: 10 µM unless noted
row,Compound,growth
1,CC(=O)Nc1c(Cl)cc2c(c1Cl)Cc1cc([N+](=O)[O-])ccc1-2,96.3%
2,C=C1C(=O)O[C@H]2[C@H]1CC/C(COC(=O)c1cccnc1N)=C\CC[C@@]1(C)O[C@@H]21,-3.64% (active)
3,NC1=NC(=O)NC1(c1ccccc1)c1ccccc1,98.4%
4,CN(C)Cc1ccc(O)c(C(=O)O)c1,107%
5,COc1ccc(-c2ccc(-c3ccc(C(=N)N)cc3)s2)cc1Cl,-48.8% (active)
6,CCOC(=O)C1=CSC2=NC3=C(CCC/C3=C\c3ccc(Cl)cc3)C(c3ccc(Cl)cc3)N12 (stereo not given),79.7%
7,O=NN(CCCl)C(=O)Nc1ccc(NC(=O)N(CCCl)N=O)cc1,94.8%
8,N=c1c(S(=O)(=O)c2ccccc2)cc2c(=O)n3ccccc3nc2n1C1CCCC1,104%
9,C[C@]12CC[C@@H]3c4cc(O)c(O)cc4CC[C@H]3[C@@H]1CC[C@@H]2O,4.62% (active)
10,COc1ccc(/C=C2/CN(CCC#N)C/C(=C\c3ccc(OC)cc3)C2=O)cc1,13.6%
11,Cn1c(NCCc2ccc(O)c(O)c2)nc2c1c(=O)n(Cc1ccc(Cl)cc1)c(=O)n2C,13.2%
12,Cc1cc(=O)oc2cc(OC(=O)N3CCN(C)CC3)ccc12,106%
13,CC(C)c1ccc(-c2cnc3nonc3n2)cc1,-18.3% (active)
14,Cc1cc(O[C@@H]2O[C@@H](C)[C@H](O)[C@@H](O)[C@H]2O)c2c3c(c(O[C@@H]4O[C@@H](C)[C@H](O)[C@@H](O)[C@H]4O)cc2c1)C(=O)c1c(O)cccc1C3=O,64.9%
15,O=c1[nH]c2cc(O)ccc2n2cc3c(F)cccc3c12,25.5%
16,O=C(/C=C/c1ccco1)c1cccc(Nc2nc(Nc3ccccc3)nc(Nc3ccccc3)n2)c1,91.1%
17,[N-]=[N+]=NCc1ncc(-c2ccc(C(F)(F)F)cc2)c(NC2CCCCCC2)n1,43.4% [50 µM]
18,O=S(=O)(Nc1ccc(-n2cnc3cc(-c4ccc(O)cc4)ccc32)cc1)c1ccccc1,79%
19,CCc1ccc(Nc2cc(C)c3ccc(O)cc3n2)cc1,33.9%
20,CCOC(=O)C1C(=O)C=C(c2ccccc2)CC1c1sc(N(C)Cc2ccccc2)nc1Cl (stereo not given),78.4%

row,Compound,growth
1,CCC(C)[C@H](NC(=O)Nc1cc(C(F)(F)F)cc(C(F)(F)F)c1)C(=O)N[C@@H](Cc1cn(C)cn1)C(=O)OC (stereo not given in full),-78.4% [100 µM] (active)
2,C=CCOC(=O)Nc1cccn([C@H](Cc2ccccc2)C(=O)NCCC(C)C)c1=O,95.1%
3,CC1(O)COCCCCOc2c(CN)cccc2NC(=O)c2nc(cnc2N)-c2ccc(cc2)S(=O)(=O)C(C)(C)C1 (stereo not given),-54.7% (active)
4,N#C/C(C(=O)c1ccccc1)=C1/C(=O)Nc2ccccc21,106%
5,CCOC(=O)c1cc2c(n1Cc1cc(OC)cc(OC)c1)-c1oncc1CCC2,5.41% (active)
6,CC1=C([Se]CC(OC(=O)[C@@H](CSSC(C)(C)C)NC(=O)OC(C)(C)C)C(=O)NC(C)(C)C)C(=O)c2ccccc2C1=O (stereo not given in full),-2.66% (active)
7,C[C@]12C=CC(=O)C=C1[C@@H](F)C[C@@H]1[C@@H]2[C@@H](O)C[C@@]2(C)[C@H]1CC[C@]2(O)C(=O)CO,107%
8,FC(F)(F)c1ccc(/C=N/Nc2nnc3n2N=C(c2ccc(Cl)cc2)CS3)cc1,93.3%
9,CCN(CC)c1ccc(Nc2ccc(CC(=O)c3ccccc3)cc2)cc1,97.9%
10,COc1cc(/C=C2\COc3ccc(O)c(O)c3C2=O)cc(OC)c1,-29.8% (active)
11,CC/C(=C\c1ccc(N(C)C)cc1)c1nc2ccccc2c(=O)[nH]1,179%
12,CCN1C(=O)N(c2ccccc2)C2NC(=S)N(/N=C/C=C/c3ccccc3OC)C21 (stereo not given),-44.9% (active)
13,CCCCCCCCCCCCCCCCOc1ccc(S(=O)(=O)N(C)C)cc1[N+](=O)[O-],110%
14,Cc1ccc2nc(-c3ccc(C(=O)NNC(=S)Nc4ccccc4)cc3)[nH]c2c1,98%
15,O=C(N/N=C\c1cc(Br)ccc1O)c1ccncc1,-27.5% (active)
16,CCc1ccc(CCC(=O)Nc2ncc(Cc3cc(Cl)ccc3Cl)s2)o1,-44.5% (active)
17,COc1ccc(/C=N/NC(=O)c2cnn(CC(O)Cc3ccccc3)c2N)cc1OC1CCCC1 (stereo not given),105%
18,CC(=O)CC(c1ccccc1)c1c(C)[nH]c2ccccc12 (stereo not given),107%
19,COc1ccc(N2CCN(c3nc(-c4ccccc4)c(C#N)c(=O)[nH]3)CC2)cc1,55.2%
20,CCOC(=O)C/C(=N\Nc1cc(=O)[nH]c2ccc(Br)cc12)C(=O)OCC,-7.84% (active)
